The supplement of paper PMC10849652
The full data set covers some 7,900 targets. This sample favours those with a hit. About 0.6% of all pairs of compound and target were hits.

Legend:
Assay in all cases: log2 fold change, soluble protein after heating vs DMSO (PISA); higher = thermal stabilisation; K562 cells, 10 uM, 30 min; active = over 0.2 and 3.5 SD of the protein, either way, in both replicates (recomputed)
[1] = compound: C1=CC=C(C=C1)[C@H](COC2=CC3=C(C=C2)NC(=O)N3)NC(=O)C4=CC=CN(C4=O)CC5=CC(=C(C=C5)F)F
Procedure, shortened: (§1)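 Values are thermal stability changes relative to control samples and are taken from duplicates. They are stated as log2 fold changes. Before quantification by TMTpro 16plex LC-MS/MS with equalised channel sums, K562 cells at 2×10^6 cells/mL were treated with 10 μM compound for 30 min, heated in aliquots for 3 min across 48°C-58°C, pooled, extracted in PBS with 0.5% NP-40 at 4°C, and centrifuged at 21,000xg for 90 min to give the soluble supernatant.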

[2] = compound: CC1=C(SC2=C1C(=N[C@H](C3=NN=C(N32)C)CC(=O)N)C4=CC=C(C=C4)Cl)C
Procedure, shortened: as §1

[3] = compound: CC1=C2C(=CC=C1)N=C(N(C2=O)C3=CC=CC=C3C)CN4C=NC5=C(N=CN=C54)N
Procedure, shortened: as §1

[4] = compound: Cc1sc2c(c1C)C(c1ccc(Cl)cc1)=N[C@@H](CC(=O)OC(C)(C)C)c1nnc(C)n1-2
Procedure, shortened: as §1

[5] = compound: c1ccc([C@@H]2C[C@H]2NC2CCNCC2)cc1
Procedure, shortened: as §1

Measured: log2 fold change

FAAP100 (UniProt Q0VG06)
Sequence of UniProt Q0VG06 (Q0VG06 whole entry, looked up): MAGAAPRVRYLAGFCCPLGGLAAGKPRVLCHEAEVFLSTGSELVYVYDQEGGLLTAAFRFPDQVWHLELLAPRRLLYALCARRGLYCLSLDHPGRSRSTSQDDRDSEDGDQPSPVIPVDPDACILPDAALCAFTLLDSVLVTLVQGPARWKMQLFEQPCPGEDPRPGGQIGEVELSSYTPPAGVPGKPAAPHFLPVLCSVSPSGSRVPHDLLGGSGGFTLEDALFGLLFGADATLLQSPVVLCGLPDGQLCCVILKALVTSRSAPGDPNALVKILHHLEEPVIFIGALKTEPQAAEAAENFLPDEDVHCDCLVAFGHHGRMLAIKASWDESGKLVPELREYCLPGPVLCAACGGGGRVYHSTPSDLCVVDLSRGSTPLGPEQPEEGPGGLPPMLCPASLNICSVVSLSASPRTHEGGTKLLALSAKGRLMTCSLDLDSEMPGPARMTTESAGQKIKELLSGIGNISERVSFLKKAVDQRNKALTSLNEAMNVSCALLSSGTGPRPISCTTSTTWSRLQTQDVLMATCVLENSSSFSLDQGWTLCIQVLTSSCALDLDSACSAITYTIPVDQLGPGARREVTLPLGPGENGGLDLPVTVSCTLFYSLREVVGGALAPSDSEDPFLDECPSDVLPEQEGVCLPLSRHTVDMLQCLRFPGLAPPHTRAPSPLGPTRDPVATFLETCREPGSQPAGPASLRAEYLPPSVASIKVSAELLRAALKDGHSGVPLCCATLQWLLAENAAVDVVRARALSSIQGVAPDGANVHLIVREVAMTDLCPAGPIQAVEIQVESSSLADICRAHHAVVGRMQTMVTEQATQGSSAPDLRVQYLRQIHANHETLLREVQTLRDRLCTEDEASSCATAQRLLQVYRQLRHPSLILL
inactive: [1] -0.243 | [2] 0.078 | [3] 0.017 | [4] -0.073 | [5] 0.067

DPH5 isoform 5 (UniProt Q9H2P9)
inactive: [1] -0.025 | [2] 0.054 | [3] 0.092 | [4] -0.009 | [5] 0

CWC27 (UniProt Q6UX04)
inactive: [1] -0.039 | [2] 0.097 | [3] 0.103 | [4] -0.03 | [5] -0.001

DDX46 (UniProt Q7L014)
inactive: [1] -0.059 | [2] 0.09 | [3] 0.184 | [4] -0.064 | [5] 0

DNM2 (UniProt P50570)
inactive: [1] -0.023 | [2] 0.044 | [3] 0.078 | [4] -0.027 | [5] -0.036

DCUN1D1 (UniProt Q96GG9)
Sequence of UniProt Q96GG9 (Q96GG9 whole entry, looked up): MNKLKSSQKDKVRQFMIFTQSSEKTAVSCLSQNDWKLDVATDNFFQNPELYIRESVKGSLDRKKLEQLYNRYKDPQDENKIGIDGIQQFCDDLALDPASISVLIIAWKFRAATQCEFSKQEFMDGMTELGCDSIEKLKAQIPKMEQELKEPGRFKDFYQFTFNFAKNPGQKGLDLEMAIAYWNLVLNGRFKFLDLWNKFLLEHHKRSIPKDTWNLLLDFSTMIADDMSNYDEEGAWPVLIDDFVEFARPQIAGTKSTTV
inactive: [1] -0.011 | [2] 0.064 | [3] 0.073 | [4] -0.033 | [5] 0.003

FADS3 (UniProt Q9Y5Q0)
inactive: [1] 0.027 | [2] 0.023 | [3] 0.026 | [4] 0.025 | [5] -0.007

ERLIN1 (UniProt O75477)
inactive: [1] -0.007 | [2] -0.036 | [3] 0.002 | [4] -0.038 | [5] -0.026

EXOC5 (UniProt O00471)
inactive: [1] -0.069 | [2] -0.006 | [3] 0.07 | [4] 0.066 | [5] -0.018

EMD (UniProt P50402)
inactive: [1] 0.016 | [2] 0.022 | [3] 0.059 | [4] 0.058 | [5] 0.031

DBR1 (UniProt Q9UK59)
Sequence of UniProt Q9UK59 (Q9UK59 whole entry, looked up): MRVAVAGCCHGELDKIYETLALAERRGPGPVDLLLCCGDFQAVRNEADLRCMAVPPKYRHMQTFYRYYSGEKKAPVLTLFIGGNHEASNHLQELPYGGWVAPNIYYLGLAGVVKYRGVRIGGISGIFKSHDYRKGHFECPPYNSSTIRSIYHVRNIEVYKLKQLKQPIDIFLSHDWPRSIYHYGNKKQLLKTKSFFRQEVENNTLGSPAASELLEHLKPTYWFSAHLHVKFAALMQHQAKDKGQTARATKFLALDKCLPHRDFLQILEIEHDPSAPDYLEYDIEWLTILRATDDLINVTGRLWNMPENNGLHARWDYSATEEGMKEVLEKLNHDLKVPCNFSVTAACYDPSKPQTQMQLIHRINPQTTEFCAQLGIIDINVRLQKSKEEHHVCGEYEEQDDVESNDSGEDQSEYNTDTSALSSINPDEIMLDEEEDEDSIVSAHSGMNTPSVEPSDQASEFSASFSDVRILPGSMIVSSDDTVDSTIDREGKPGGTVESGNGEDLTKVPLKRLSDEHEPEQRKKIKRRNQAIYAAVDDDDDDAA
inactive: [1] 0.023 | [2] 0 | [3] 0 | [4] 0.017 | [5] 0.057

ERCC2 (UniProt P18074)
inactive: [1] 0 | [2] -0.025 | [3] -0.044 | [4] -0.104 | [5] 0.05

ERLIN2 (UniProt O94905)
inactive: [1] -0.025 | [2] -0.048 | [3] -0.038 | [4] 0.006 | [5] -0.044

EPHX2 (UniProt P34913)
Sequence of UniProt P34913 (P34913 whole entry, looked up): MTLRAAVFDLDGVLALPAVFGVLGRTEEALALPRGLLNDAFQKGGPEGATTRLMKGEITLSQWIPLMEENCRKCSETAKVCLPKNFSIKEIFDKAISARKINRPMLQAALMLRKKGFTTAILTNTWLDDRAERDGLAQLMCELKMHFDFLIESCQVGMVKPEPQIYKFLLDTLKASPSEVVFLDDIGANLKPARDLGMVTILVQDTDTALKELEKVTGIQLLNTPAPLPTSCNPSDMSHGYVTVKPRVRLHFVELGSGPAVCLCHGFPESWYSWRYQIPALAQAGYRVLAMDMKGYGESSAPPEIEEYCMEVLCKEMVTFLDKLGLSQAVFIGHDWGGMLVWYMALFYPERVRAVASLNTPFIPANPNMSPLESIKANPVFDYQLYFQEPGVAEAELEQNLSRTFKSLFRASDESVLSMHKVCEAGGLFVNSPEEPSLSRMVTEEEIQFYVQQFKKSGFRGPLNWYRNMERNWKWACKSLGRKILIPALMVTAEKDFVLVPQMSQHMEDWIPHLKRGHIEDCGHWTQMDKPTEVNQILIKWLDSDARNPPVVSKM
inactive: [1] -0.015 | [2] 0.091 | [3] 0.052 | [4] 0.143 | [5] -0.002

EIF2S3 (UniProt P41091)
inactive: [1] 0.008 | [2] -0.023 | [3] -0.017 | [4] 0.054 | [5] -0.002

ECPAS (UniProt Q5VYK3)
Sequence of UniProt Q5VYK3 (Q5VYK3 whole entry, looked up): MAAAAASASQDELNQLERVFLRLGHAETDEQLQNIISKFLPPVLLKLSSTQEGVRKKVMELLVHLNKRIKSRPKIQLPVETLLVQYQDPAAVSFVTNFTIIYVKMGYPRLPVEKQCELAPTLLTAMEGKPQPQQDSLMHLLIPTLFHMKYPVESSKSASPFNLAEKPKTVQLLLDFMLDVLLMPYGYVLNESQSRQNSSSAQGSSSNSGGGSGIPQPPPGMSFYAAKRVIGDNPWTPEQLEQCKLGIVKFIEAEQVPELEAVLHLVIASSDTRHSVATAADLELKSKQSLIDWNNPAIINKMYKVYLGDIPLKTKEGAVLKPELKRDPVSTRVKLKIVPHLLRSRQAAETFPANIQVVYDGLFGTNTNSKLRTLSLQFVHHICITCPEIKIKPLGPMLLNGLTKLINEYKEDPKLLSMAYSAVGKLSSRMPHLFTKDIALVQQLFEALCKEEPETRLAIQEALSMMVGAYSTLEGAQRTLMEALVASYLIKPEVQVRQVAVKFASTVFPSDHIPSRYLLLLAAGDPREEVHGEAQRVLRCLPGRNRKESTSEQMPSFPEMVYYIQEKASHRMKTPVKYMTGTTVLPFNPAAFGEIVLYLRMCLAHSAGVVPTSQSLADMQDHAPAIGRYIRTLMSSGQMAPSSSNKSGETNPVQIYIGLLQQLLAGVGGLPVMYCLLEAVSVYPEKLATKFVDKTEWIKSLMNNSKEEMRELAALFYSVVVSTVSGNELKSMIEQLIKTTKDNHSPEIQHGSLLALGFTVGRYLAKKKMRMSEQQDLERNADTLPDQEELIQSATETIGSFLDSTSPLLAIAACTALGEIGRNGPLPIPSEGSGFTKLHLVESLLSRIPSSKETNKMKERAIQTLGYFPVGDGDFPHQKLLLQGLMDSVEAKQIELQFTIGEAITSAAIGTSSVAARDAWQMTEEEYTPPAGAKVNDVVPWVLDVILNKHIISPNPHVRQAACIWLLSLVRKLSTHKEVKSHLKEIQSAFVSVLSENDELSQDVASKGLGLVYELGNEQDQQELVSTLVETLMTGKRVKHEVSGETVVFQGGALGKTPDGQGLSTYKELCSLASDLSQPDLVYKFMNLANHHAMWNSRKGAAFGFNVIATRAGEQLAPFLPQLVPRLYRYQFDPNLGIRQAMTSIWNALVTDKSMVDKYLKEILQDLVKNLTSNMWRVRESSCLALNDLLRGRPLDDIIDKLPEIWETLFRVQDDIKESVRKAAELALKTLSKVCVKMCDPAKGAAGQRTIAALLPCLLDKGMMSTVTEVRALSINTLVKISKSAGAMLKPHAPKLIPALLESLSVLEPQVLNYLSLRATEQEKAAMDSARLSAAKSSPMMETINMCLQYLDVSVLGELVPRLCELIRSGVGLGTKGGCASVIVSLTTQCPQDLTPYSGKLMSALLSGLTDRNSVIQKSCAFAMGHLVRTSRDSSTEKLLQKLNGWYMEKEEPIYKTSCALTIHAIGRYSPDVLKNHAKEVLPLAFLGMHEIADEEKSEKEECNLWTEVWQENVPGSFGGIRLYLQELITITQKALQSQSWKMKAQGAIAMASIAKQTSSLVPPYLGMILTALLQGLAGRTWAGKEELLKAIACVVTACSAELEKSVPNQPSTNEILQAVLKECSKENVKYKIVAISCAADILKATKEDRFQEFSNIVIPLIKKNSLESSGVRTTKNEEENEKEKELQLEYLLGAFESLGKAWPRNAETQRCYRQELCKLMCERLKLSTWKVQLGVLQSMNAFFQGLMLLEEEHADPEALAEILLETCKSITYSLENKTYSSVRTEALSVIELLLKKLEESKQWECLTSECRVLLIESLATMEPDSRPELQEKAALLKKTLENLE
inactive: [1] -0.127 | [2] 0.047 | [3] 0.112 | [4] -0.032 | [5] -0.01

EEF1A1 (UniProt P68104)
inactive: [1] 0.112 | [2] 0.212 | [3] -0.097 | [4] 0.125 | [5] -0.471

CTSC (UniProt P53634)
inactive: [1] 0.018 | [2] -0.012 | [3] -0.039 | [4] -0.01 | [5] 0.056

CTSB (UniProt P07858)
inactive: [1] -0.015 | [2] -0.024 | [3] 0.019 | [4] -0.024 | [5] -0.035

EEF1B2 (UniProt P24534)
Sequence of UniProt P24534 (P24534 whole entry, looked up): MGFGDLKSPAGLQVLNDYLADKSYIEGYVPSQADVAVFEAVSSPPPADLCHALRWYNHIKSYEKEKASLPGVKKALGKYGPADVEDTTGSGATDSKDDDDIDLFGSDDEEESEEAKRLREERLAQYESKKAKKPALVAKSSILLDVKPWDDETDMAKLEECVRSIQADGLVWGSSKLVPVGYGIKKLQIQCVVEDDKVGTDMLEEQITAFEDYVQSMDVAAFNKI
inactive: [1] -0.037 | [2] -0.002 | [3] 0.036 | [4] 0.026 | [5] -0.034

EIF4E isoform 2 (UniProt P06730)
inactive: [1] 0.029 | [2] -0.026 | [3] -0.002 | [4] -0.144 | [5] 0.009

ECH1 (UniProt Q13011)
Sequence of UniProt Q13011 (Q13011 whole entry, looked up): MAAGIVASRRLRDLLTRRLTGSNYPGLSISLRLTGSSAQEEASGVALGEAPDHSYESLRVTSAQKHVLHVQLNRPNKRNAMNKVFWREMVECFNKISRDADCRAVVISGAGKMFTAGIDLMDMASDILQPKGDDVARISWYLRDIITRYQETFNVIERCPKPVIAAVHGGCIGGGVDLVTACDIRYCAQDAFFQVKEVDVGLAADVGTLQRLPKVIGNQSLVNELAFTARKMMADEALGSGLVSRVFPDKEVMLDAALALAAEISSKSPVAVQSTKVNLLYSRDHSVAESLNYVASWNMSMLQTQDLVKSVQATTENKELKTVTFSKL
inactive: [1] -0.072 | [2] 0.161 | [3] 0.086 | [4] -0.114 | [5] -0.046

DFFB (UniProt O76075)
inactive: [1] -0.027 | [2] 0.099 | [3] 0.048 | [4] 0.202 | [5] 0.049

E2F4 (UniProt Q16254)
Sequence of UniProt Q16254 (Q16254 whole entry, looked up): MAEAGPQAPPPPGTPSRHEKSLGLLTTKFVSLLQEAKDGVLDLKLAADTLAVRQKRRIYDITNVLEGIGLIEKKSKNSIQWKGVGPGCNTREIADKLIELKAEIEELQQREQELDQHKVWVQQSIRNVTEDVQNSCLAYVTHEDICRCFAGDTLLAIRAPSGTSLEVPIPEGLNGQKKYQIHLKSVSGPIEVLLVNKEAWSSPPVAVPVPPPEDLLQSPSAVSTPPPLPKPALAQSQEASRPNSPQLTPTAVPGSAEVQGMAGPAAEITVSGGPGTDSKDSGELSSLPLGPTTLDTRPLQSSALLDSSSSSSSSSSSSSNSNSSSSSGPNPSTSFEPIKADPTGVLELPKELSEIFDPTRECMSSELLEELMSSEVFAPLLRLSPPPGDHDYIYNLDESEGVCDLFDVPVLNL
inactive: [1] 0.006 | [2] 0.039 | [3] 0.098 | [4] 0.022 | [5] -0.001

DYNC1I2 isoform 5 (UniProt Q13409)
inactive: [1] 0.019 | [2] 0.021 | [3] -0.006 | [4] -0.033 | [5] -0.019
